Source: PubChem BioAssay (NCATS)
Records with an inconclusive call do not appear. Values without a mark were called inactive. The call rests on the fitted dose curve; in most records, active means well fitted activation curve with a large enough effect; inconclusive means small, poorly fitted or top-dose-only effect; inactive means flat fitted curve, though single readings scatter.

assay: Cellular Toxicity (caspase-3) Jurkat (AID 655); conditions: Jurkat caspase-3 activation, luminescence; caspase-3 activation: at 92.2 µM (top of the series), DMSO = 0%, tamoxifen = 100%;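 further: cells exposed to compound for 16 h at 37 °C before reading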
Description: NIH Chemical Genomics Center [NCGC]
NIH Molecular Libraries Screening Centers Network [MLSCN]
National Institutes of Environmental Health Sciences [NIEHS]
National Toxicology Program [NTP]
We have developed a 1536-well cell-based assay for quantitative high throughput screening (qHTS) against a number of cell lines to determine in vitro caspase 3/7 of small molecules. This particular assay uses the Jurkat cell line which is derived from human T cell leukemia.
NCGC Assay Protocol Summary:
The Caspase-Glo 3/7 assay (Promega) is a homogeneous method to measure caspase-3 and caspase-7 activities in cultured cells. The quantitation of caspase 3/7 activity is based on the cleavage of a peptide-aminoluciferin substrate. After caspase cleaves the substrate the free aminoluciferin is liberated and serves as the substrate of luciferase, which generates the light. The luminescent signal is proportional to amount of caspase 3/7 activity present.
Using the Caspase-Glo 3/7 assay, the amount of caspase 3/7 activity was measured in the Jurkat cell line with complete culture medium following compound treatment for 16 hours. The assay was performed in opaque white 1536-well plates. In the screen, tamoxifen and doxorubicin were used as positive controls. Library compounds were measured for their ability to cause the activation of caspase 3/7 in the cell line, as reflected by an increase in luminescence signal, in a concentration-dependent manner. Data were normalized to the controls for basal activity (DMSO only) and 100% stimulation (100 uM tamoxifen). AC50 values were determined from concentration-response data modeled with the standard Hill equation.
qHTS protocol for caspase 3/7 assay in Jurkat cells
[Step] [Parameter] [Value] [Description]
1. Reagent; 5 uL; 5000 Jurkat cells/well
3. Controls; 23 nL; Tamoxifen 0.23 uM to 100 uM & Doxorubicin 7.0 pM to 100 uM
4. Time; 16 hr; 37 °C incubation
5. Reagent; 5 uL; Caspase-Glo 3/7 reagent
6. Time; 20 min; Room Temperature
7. Detection; Luminescence; Viewlux plate reader
Keywords: caspase 3/7, apoptosis, Jurkat cell line, luminescence, NTPHTS, NTPHTS_NCGC, NIEHS, EPA, DSSTox, MLSMR, MLSCN, NIH Roadmap, qHTS, NCGC

| Structure (SMILES) | caspase-3 activation |
| --- | --- |
| O=[N+]([O-])c1ccc(O)c([N+](=O)[O-])c1 | -6.84% |
| CCBr | -0.439% |
| ClCc1ccccc1 | 0.582% |
| Cc1cccc(C)c1N | -0.00153% |
| Cc1ccc2c(C)cccc2c1 | -1.07% |
| c1ccc(OCC2CO2)cc1 (stereo not given) | 1.63% |
| c1ccc(NNc2ccccc2)cc1 | 0.504% |
| C=CC(=O)OCCO | 15.3% |
| CC(C)(OOC(C)(C)c1ccccc1)c1ccccc1 | -0.0747% |
| Nc1ccc(Cc2ccc(N)c(Cl)c2)cc1Cl | 25.3% |
| C=COC(C)=O | 1.08% |
| Cc1cccc(N)c1C | 0.961% |
| CC(C)[N+](=O)[O-] | 1.63% |
| CCCCOC(=O)c1ccccc1N | 1.19% |
| COC(=O)Nc1nc2ccccc2[nH]1 | 10.9% |
| Oc1ccc(Cl)c(Cl)c1Cl | 0.688% |
| CNC(=O)O/N=C/C(C)(C)S(C)=O (stereo not given) | 0.627% |
| Cl/C=C/CCl | 1.51% |
| Nc1cc(Cl)cc(Cl)c1 | -0.381% |
| C=CC#N | -0.0463% |

| Structure (SMILES) | caspase-3 activation |
| --- | --- |
| C=CCOCC1CO1 (stereo not given) | -0.0286% |
| CCC(Cl)[N+](=O)[O-] (stereo not given) | 1.33% |
| CCOP(=O)(OCC)OCC | -0.738% |
| OCC(Cl)CCl (stereo not given) | 2.02% |
| N#CCBr | 0.425% |
| N#C/C=C/C#N | -8.24% |
| CC(C)OS(C)(=O)=O | 1.6% |
| Cc1coc2c1CCC(C)C2 (stereo not given) | 0.203% |
| Clc1ccc(C(c2ccccc2Cl)C(Cl)(Cl)Cl)cc1 (stereo not given) | 5.05% |
| c1ccc(N=NNc2ccccc2)cc1 | 6.34% |
| ClC(Cl)(Cl)C(Cl)(Cl)Cl | -0.424% |
| CCCCCC[N+](=O)[O-] | 0.0633% |
| Cc1ccc2c(c1N)C(=O)c1ccccc1C2=O | -9.07% |
| C=CC=O | 13.2% |
| O=[N+]([O-])c1cccc2c([N+](=O)[O-])cccc12 | 0.295% |
| Nc1cc(Cl)cc(C(=O)O)c1Cl | -0.545% |
| ClCCOCCCl | -0.264% |
| Nc1cc(Cl)ccc1Cl | 0.909% |
| Clc1cccc(Cl)c1Cl | -0.0806% |
| C=CCO | 2.82% |
